Only some compounds are listed: those with a hit (about 9.3% of all), similar ones and a draw of the others.
SMN2 splice up: increases expression of the SMN2 splice variant | HEK293 SMN2-luciferase splicing reporter, luminescence, 30-36 h | Potency, µM (series often up to 46.1 µM), without a hit: at the highest dose activity change, positive = activation, actives largely listed as activators | 2.8% of 210,000 active; also: % of control where 0% means no effect; nearly all actives have a fitted effect of over 55% in size
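HEK293 cells carry an SMN2 minigene-luciferase reporter in which exon 7 inclusion puts luciferase in frame. Cells were seeded at 2000 cells/well, attached for 10-12 hours, then exposed to compounds for 30-36 hours at 37C before ONE-Glo luminescence.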
Rab9 prom act: activates the Rab9 promoter; Huh7 Rab9 promoter-luciferase reporter, luminescence, 24 h; Potency, µM (doses to about 9.22 µM), for the others: at the highest dose activation, negative = inhibition, hits mostly activators; 2.8% of 320,000 active; also: % of control where 0% means no effect; nearly all actives have a fitted effect of over 60% in size
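Using Huh7 cells stably transfected with Rab9 promoter–luciferase, compounds were incubated 24 h at 37 °C, 5% CO2; luciferase luminescence was read 10 min after reagent addition.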
NPC1 prom act: activators of NPC1 promoter; 2.4% of 320,000 active; AID 485313; Potency, µM (titrated, usually from 9.22 µM), for the others: at the highest dose activation, hits mostly activators; Huh7 NPC1 promoter luciferase reporter, 24 h; also: % of control where 0% means no effect; nearly all actives have a fitted effect of over 60% in size
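Huh7 reporter cells (NPC1 promoter driving luciferase) are dosed with compound for 24 h at 37 °C, 5% CO2; luciferase detection reagent is then added and luminescence measured after 10 min at ambient temperature.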
FLuc modulator: firefly luciferase modulation, counter-screen for miR-21 project | P08659 | purified FLuc, Km substrates, luminescence inhibition | Potency, µM (top dose mostly 57.5 µM), inactives show at the highest dose activity change, negative = inhibition, most hits filed as inhibitors | 6.9% of 360,000 active;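 also: plate controls were vehicle for no effect and reference inhibitor for full effect; nearly all actives have a fitted effect of over 55% in size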
Target sequence (P08659 whole entry, looked up): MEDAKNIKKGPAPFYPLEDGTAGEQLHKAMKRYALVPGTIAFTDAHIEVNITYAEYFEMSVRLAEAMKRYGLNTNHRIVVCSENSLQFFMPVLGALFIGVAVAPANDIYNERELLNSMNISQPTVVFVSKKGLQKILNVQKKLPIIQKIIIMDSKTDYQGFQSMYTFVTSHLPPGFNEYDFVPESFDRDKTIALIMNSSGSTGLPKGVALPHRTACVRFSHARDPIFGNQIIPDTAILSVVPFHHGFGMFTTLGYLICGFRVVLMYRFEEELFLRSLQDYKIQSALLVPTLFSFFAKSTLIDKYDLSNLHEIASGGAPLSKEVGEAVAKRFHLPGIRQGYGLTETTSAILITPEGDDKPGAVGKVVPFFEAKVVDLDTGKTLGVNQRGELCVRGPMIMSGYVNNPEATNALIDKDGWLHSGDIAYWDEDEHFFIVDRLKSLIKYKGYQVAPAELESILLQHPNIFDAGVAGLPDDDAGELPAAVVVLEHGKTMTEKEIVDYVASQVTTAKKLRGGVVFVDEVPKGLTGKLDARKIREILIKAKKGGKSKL
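Purified P. pyralis luciferase, 10 nM final, with Km-level 10 uM D-luciferin and 10 uM ATP in 50 mM Tris acetate pH 7.5, 10 mM Mg acetate, 0.01% Tween-20, 0.05% BSA; 6-point qHTS titration about 60 µM downward; luminescence read.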
ELG1 genotox: induces genotoxicity in HEK293T cells with luciferase-tagged ELG1 | HEK293T ELG1-luciferase reporter, luminescence, 16 h | Potency, µM (top dose mostly 46 µM), for the others: at the top dose activity change, positive = activation, actives largely listed as activators | 1.3% of 330,000 active | AID 504466; also: % of control where 0% means no effect; nearly all actives have a fitted effect of over 60% in size
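Genotoxic stress is detected as increased luminescence from luciferase-tagged ELG1 in HEK293T cells, measured with ONE-Glo after a 16 hr treatment at 37 °C.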
ELG1 DNA repair: ELG1-dependent DNA repair inhibition. HEK293T ELG1-luciferase reporter, luminescence, 16 h; DNA damage induced by 5-fluorouridine. Potency, µM (doses to about 46.1 µM), inactives show at the highest dose activity change, negative = inhibition, actives largely listed as inhibitors. 2.3% of 330,000 active. AID 504467; also: % is scaled to controls: 0 for no effect and ±100 for the full control effect; nearly all actives have a fitted effect of over 55% in size
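Overnight (16 hr) co-exposure of 2,000 cells/well to 5-fluorouridine and compound at 37 °C preceded detection. Luciferase was quantified via ONE-Glo luminescence; loss of signal denotes inhibition.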
Numbers without * were called inactive; [ ] = remark or other dose. Calls follow the shape of the dose curve; as a rule, active = well fitted curve in the direction sought with a large enough effect; inconclusive = small, poorly fitted or top-dose-only effect, or another doubt; inactive = no such curve, though single readings can be large; an effect the other way counts as inactive or inconclusive. Potency is read from the fitted curve at half-maximal effect.

CCN1C(=O)c2cccc3c(S(=O)(=O)N(C(C)=O)c4ccc(OC(C)=O)cc4)ccc1c23 was read as ELG1 genotox 18% and ELG1 DNA repair inconclusive.
`Cc1ccccc1Nc1nnc(SCC2CCCCO2)s1` (configuration not stated) gave SMN2 splice up 11µM*, Rab9 prom act 2.8µM*, NPC1 prom act 0.71µM*, FLuc modulator 2.4µM*, ELG1 genotox inconclusive and ELG1 DNA repair inconclusive.
Screening O=C(COC(=O)c1ccccc1O)Nc1ccc2ccccc2c1 returned ELG1 genotox 7% and ELG1 DNA repair inconclusive.
Cc1cc(=O)n(CC(=O)NC(C)c2ccccc2)c2c1c(C)nn2-c1cccc(F)c1 (configuration not stated) was read as FLuc modulator -3%.
c1ccc(Nc2nc3ccccc3n3cnnc23)cc1 was read as SMN2 splice up -36%, Rab9 prom act -2%, NPC1 prom act 0%, FLuc modulator 2%, ELG1 genotox 0% and ELG1 DNA repair 9%.
`COc1ccc(/C=C2\N=C(SC)NC2=O)cc1` gave SMN2 splice up 2% and FLuc modulator inconclusive.
Screening Brc1ccc(-c2nnc(-c3ccccc3Br)o2)cc1 returned SMN2 splice up 14µM*, Rab9 prom act 0.71µM*, NPC1 prom act 1.1µM*, FLuc modulator 1.3µM*, ELG1 genotox 2.9µM* and ELG1 DNA repair inconclusive.
For O=C(CCl)Nc1ccccc1C(=O)Nc1ccc2c(c1)OCO2 the results were Rab9 prom act 0.4µM*, NPC1 prom act 0.71µM*, FLuc modulator -4%, ELG1 genotox 13% and ELG1 DNA repair inconclusive.
`O=C(CCn1c(=O)c2cccn2c2ccc(F)cc21)NCCc1ccc(Cl)cc1` gave FLuc modulator 0%.
`COc1cc(SC)ccc1C(=O)NCCOc1ccc(F)cc1` gave SMN2 splice up 14µM*, Rab9 prom act inconclusive, NPC1 prom act inconclusive, FLuc modulator 5.4µM*, ELG1 genotox 21µM* and ELG1 DNA repair inconclusive.
For O=C(Nc1ccc(S(=O)(=O)N2CCCC2)cc1)c1cccs1 the results were Rab9 prom act 12%, NPC1 prom act -5%, FLuc modulator 0%, ELG1 genotox -4% and ELG1 DNA repair 7%.
`COc1ccc(Cn2c(SCC#N)nc3ccc(N4CCOCC4)cc3c2=O)cc1` gave SMN2 splice up inconclusive, Rab9 prom act 3.5µM*, NPC1 prom act 3.5µM*, FLuc modulator inconclusive, ELG1 genotox inconclusive and ELG1 DNA repair inconclusive.
`CCOC(=O)c1c(N)sc2c(OC)c(Br)ccc12` gave SMN2 splice up -10% and FLuc modulator 19µM*.
Screening COc1ccc(-n2ncc3c(NCc4cccs4)ncnc32)cc1 returned SMN2 splice up inconclusive, Rab9 prom act 1.1µM*, NPC1 prom act 2.5µM*, FLuc modulator 9.5µM*, ELG1 genotox inconclusive and ELG1 DNA repair inconclusive.
For CCOC(=O)Cc1csc(NC(=O)c2cc3c(s2)CCCC3)n1 the results were SMN2 splice up -2%, Rab9 prom act 0.56µM*, NPC1 prom act 1.4µM*, FLuc modulator 1.3µM*, ELG1 genotox inconclusive and ELG1 DNA repair 15%.
CCNC(=S)N(CCc1ccc(OC)c(OC)c1)Cc1cc2cc(OC)ccc2[nH]c1=O was read as Rab9 prom act -1%, NPC1 prom act -2%, FLuc modulator -13%, ELG1 genotox -4% and ELG1 DNA repair inconclusive.
`O=C1CCCC/C1=C/Nc1ccc2c(c1)OCO2` gave SMN2 splice up inconclusive, Rab9 prom act 3.5µM*, NPC1 prom act 2.8µM*, FLuc modulator 11µM*, ELG1 genotox inconclusive and ELG1 DNA repair inconclusive.
For O=C(CSc1nnc(-c2ccco2)o1)c1ccccc1Cl the results were SMN2 splice up 22%, Rab9 prom act inconclusive, NPC1 prom act 17%, FLuc modulator 27µM*, ELG1 genotox 15% and ELG1 DNA repair inconclusive.
Screening CCOc1cccc2cc(C(=O)Nc3nccs3)c(=O)oc12 returned SMN2 splice up -3%, Rab9 prom act -1%, NPC1 prom act 2%, FLuc modulator 2.4µM*, ELG1 genotox 0% and ELG1 DNA repair 25%.
For Cc1cnccc1CN(C)Cc1nc(Cc2ccccc2Cl)no1 the results were Rab9 prom act -22%, NPC1 prom act -18%, FLuc modulator 0%, ELG1 genotox -9% and ELG1 DNA repair -12%.
`CCc1ccc(-c2ccc(SCC(=O)NCC3CCCO3)nn2)cc1` (configuration not stated) gave SMN2 splice up 14µM*, Rab9 prom act inconclusive, NPC1 prom act inconclusive, FLuc modulator 3.4µM*, ELG1 genotox 9% and ELG1 DNA repair inconclusive.
For Cc1ccc(NC(=O)c2ccc3nc(Cc4ccccc4)oc3c2)cc1F the results were FLuc modulator 3%.
COc1ccc(/C=C/C(=O)c2ccccc2)cc1COc1ccc(F)cc1 was read as SMN2 splice up -19%, Rab9 prom act -5%, NPC1 prom act -2%, FLuc modulator 9.5µM*, ELG1 genotox -2% and ELG1 DNA repair -22%.
For COc1ccc2c(CNCCc3cccs3)c(C(=O)O)n(Cc3ccc(F)cc3Cl)c2c1 the results were FLuc modulator -6%.
Screening O=C(Nc1ncc([N+](=O)[O-])s1)c1cccc([N+](=O)[O-])c1 returned Rab9 prom act 0.1µM*, NPC1 prom act 0.089µM*, FLuc modulator 0.67µM*, ELG1 genotox inconclusive and ELG1 DNA repair inconclusive.
Screening COc1ccc(NC(=O)COC(=O)COc2cccc3c2OC(C)(C)C3)cc1 returned Rab9 prom act -3%, NPC1 prom act 1%, FLuc modulator 4%, ELG1 genotox -3% and ELG1 DNA repair 4%.
